For eight compounds, outcome and AC50 results are on record in PubChem BioAssay (EPA / NIEHS).

The nature of test [1]: ATG_DR4_LXR_CIS: Attagene CIS-FACTORIAL HepG2 Assay for human Liver X Receptor (LXR), DR4 submotif (AID 2282929). Particulars: HepG2 Attagene DR4 cis-reporter, mRNA transcription; actives raise or lower the signal. In short, it runs like this: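 Fluorescence intensity of labelled reporter cDNA fragments, separated by capillary electrophoresis, gives the signal. HepG2 cells bearing cis-regulated reporter constructs were treated 24 h; activity fitted bidirectionally relative to DMSO negative control.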

A short description of test [2]: ATG_Ets_CIS: Attagene CIS-FACTORIAL HepG2 Assay for human Erythroblast Transformation Specific (ETS) (AID 2282941). The note with it: HepG2 ETS cis-reporter transcription, actives raise or lower the signal. In short, it runs like this:
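Multiplexed reporter transcript profiling: HepG2, 24 h treatment, total RNA to cDNA, PCR, 6-FAM labelling, HpaI cut, capillary electrophoresis. Gain- or loss-of-signal fitted against DMSO.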

Test [3] can be described thus: ATG_M_06_CIS: Attagene CIS-FACTORIAL HepG2 Assay for M06 Transcription Factor (Internal Marker) (AID 2282950). Particulars: HepG2 Attagene CIS-FACTORIAL M06 internal marker reporter; actives raise or lower the signal. In short, it runs like this: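 Measured 24 h post-dosing in transiently transfected HepG2 cells, this internal-marker endpoint reports reporter mRNA via RT-PCR with fluorescent primer extension and capillary electrophoresis. DMSO served as negative control and baseline for bidirectional fitting.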

Test [4] concerns the target Hypoxia-inducible factor 1-alpha (Homo sapiens) (UniProt Q16665). As to the kind of experiment: ATG_HIF1a_CIS: Attagene CIS-FACTORIAL HepG2 Assay for human Hypoxia Inducible Factor 1 (HIF1A) (AID 2282951). Particulars: HepG2 Attagene cis-factorial HIF1a reporter transcription; actives raise or lower the signal. The essentials: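 Fluorescence intensity of capillary-separated, 6-FAM-labelled reporter amplicons gives mRNA induction in HepG2 cells carrying transfected cis-promoter reporter units; cells exposed 24 h, responses fitted up or down from DMSO.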

Test [5] addresses Hepatocyte nuclear factor 6 (Homo sapiens) (UniProt Q9UBC0). In words: ATG_HNF6_CIS: Attagene CIS-FACTORIAL HepG2 Assay for human Hepatocyte Nuclear Factor 6 (HNF6) (AID 2282952). Particulars: HepG2 Attagene cis-factorial HNF6 reporter transcription; actives raise or lower the signal. The essentials:
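Endogenous factor activity read in transiently transfected HepG2 via promoter-regulated reporter transcripts. RNA harvested 24 h post-dosing, reverse-transcribed, PCR-amplified, FAM-labelled, HpaI-digested and resolved by capillary electrophoresis; fitted in both directions against DMSO.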

Test [6] has as its target Heat shock factor protein 1 (Homo sapiens) (UniProt Q00613). As to the kind of experiment: ATG_HSE_CIS: Attagene CIS-FACTORIAL HepG2 Assay for human Heat Shock Transcription Factor 1 (HSE) (AID 2282953). The note with it: HepG2 HSE cis-reporter, Attagene RNA transcription; actives raise or lower the signal. In short, it runs like this:
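Reporter mRNA induction in HepG2 is measured 24 h after dosing, using transiently transfected multiplexed cis-regulated reporter units. Signal comes from capillary electrophoresis of labelled RT-PCR products, with DMSO as negative control.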

A short description of test [7]: ATG_Sox_CIS: Attagene CIS-FACTORIAL HepG2 Assay for human SRY-box transcription factor (SOX) (AID 2282960). Particulars: HepG2 Attagene cis-factorial SOX reporter, mRNA; actives raise or lower the signal. The essentials: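 Measures mRNA induction of a SOX1-associated reporter in HepG2 after 24 h dosing. Fluorescently labelled RT-PCR fragments are separated by capillary electrophoresis, and gain or loss relative to DMSO control is fitted.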

The nature of test [8]: ATG_TA_CIS: Attagene CIS-FACTORIAL HepG2 Assay for human TA Basal Promoter (AID 2282964). Particulars: HepG2 Attagene CIS-factorial TA basal promoter reporter; actives raise or lower the signal. In short, it runs like this:
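Cis-factorial format in HepG2: reporters report endogenous factors, not chimeric Gal4 fusions. After 24 h treatment, reporter transcripts were measured by RT-PCR-capillary electrophoresis fluorescence, analysed bidirectionally versus DMSO.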

The nature of test [9]: ATG_TCF_b_cat_CIS: Attagene CIS-FACTORIAL HepG2 Assay for human T-Cell-Factor with beta-catenin (TCF/b-cat) (AID 2282965). Particulars: HepG2 TCF/beta-catenin cis-reporter transcription, actives raise or lower the signal. The essentials: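 Measured: reporter mRNA in HepG2 transiently transfected with cis-promoter reporter units, 24 h after chemical addition. Fitting was bidirectional, DMSO as negative control.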

Test [10] can be described thus: ATG_TAL_CIS: Attagene CIS-FACTORIAL HepG2 Assay for human TAL Basal Promoter (AID 2282966).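 Note: background control endpoint measuring basal TAL promoter reporter mRNA not a specific factor.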 Particulars: HepG2 Attagene cis-factorial TAL promoter reporter; actives raise or lower the signal. In short, it runs like this: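 Background-control endpoint: basal TAL promoter reporter transcripts in transiently transfected HepG2, measured 24 h after dosing. Read-out by RT-PCR with fluorescent primer extension and capillary electrophoresis; gain or loss of signal fitted relative to DMSO.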

Test [11] can be described thus: ATG_TGFb_CIS: Attagene CIS-FACTORIAL HepG2 Assay for human Transforming Growth Factor (TGF) (AID 2282967). The note with it: HepG2 Attagene CIS TGFb reporter, mRNA transcription; actives raise or lower the signal. In short, it runs like this:
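Multiplexed cis-reporter HepG2 system, 24 h treatment; mRNA induction read by fluorescence after RT-PCR and CE; DMSO negative control, bidirectional curve fitting.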

Test [12] addresses X-box-binding protein 1 (Homo sapiens) (UniProt P17861). As to the kind of experiment: ATG_Xbp1_CIS: Attagene CIS-FACTORIAL HepG2 Assay for human X-box Binding Protein 1 (XBP1) (AID 2282972). The note with it: HepG2 XBP1 cis-element reporter, Attagene multiplex; actives raise or lower the signal. In short, it runs like this: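 Human hepatoma HepG2, cis-element reporter system, 24 h treatment; mRNA quantified by RT-PCR/CE fluorescence; fit relative to DMSO.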

The target of test [13] is Transcriptional activator Myb (Homo sapiens) (UniProt P10242). In words: ATG_Myb_CIS: Attagene CIS-FACTORIAL HepG2 Assay for human Myeloblastosis (Myb) Proto-Oncogene Transcription Factor (AID 2282986). Particulars: HepG2 Attagene CIS-FACTORIAL Myb reporter transcription; actives raise or lower the signal. In short, it runs like this:
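Transiently transfected HepG2 cells, treated 24 h. Reporter mRNA quantified by RT-PCR/capillary electrophoresis; bidirectional fit relative to DMSO.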

In test [14] the target is Nuclear respiratory factor 1 (Homo sapiens) (UniProt Q16656). In words: ATG_NRF1_CIS: Attagene CIS-FACTORIAL HepG2 Assay for human Nuclear Respiratory Factor 1 (NRF1) Orphan Gene (AID 2282987). The note with it: HepG2 NRF1 cis-element reporter, Attagene multiplex; actives raise or lower the signal. The essentials:
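Cells (HepG2, transient MRTU transfection) are exposed to compound for 24 h, then RNA isolated and reporter mRNA amplified and fluorescently labelled. Fragments are separated by capillary electrophoresis; signal change is fitted bidirectionally relative to DMSO.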

The target of test [15] is Myc proto-oncogene protein (Homo sapiens) (UniProt P01106). As to the kind of experiment: ATG_Myc_CIS: Attagene CIS-FACTORIAL HepG2 Assay for human Myelocytomatosis (Myc) Proto-Oncogene Transcription Factor (AID 2282990). The note with it: HepG2, Attagene cis-reporter transcription factor activity; actives raise or lower the signal. In short, it runs like this:
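Cells of the HepG2 human liver line bear multiple cis-driven reporter transcription units. Reporter mRNA after 24 h exposure is reverse-transcribed, amplified, labelled and resolved by capillary electrophoresis, with gain- or loss-of-signal fitting relative to DMSO.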

Test [16] can be described thus: ATG_NRF2_ARE_CIS: Attagene CIS-FACTORIAL HepG2 Assay for human Nuclear Factor Erythroid 2 Related Factor 2 (NFR2) response to Antioxidant Response Elements (ARE) (AID 2282992).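 For AC50: reporter mRNA level measured by RT-PCR and capillary electrophoresis fluorescence.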 The note with it: HepG2 Attagene ARE/NRF2 reporter, transcription factor activity; actives raise or lower the signal. In short, it runs like this:
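Fluorescence intensity of reporter-specific cDNA fragments, separated by capillary electrophoresis, reflects mRNA induction in transfected HepG2 cells at 24 h. Activity is fitted bidirectionally, DMSO serving as baseline.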

Test [17] can be described thus: ATG_Oct_MLP_CIS: Attagene CIS-FACTORIAL HepG2 Assay for human Octamer-Binding Transcription Factor (Oct) (AID 2282993). The note with it: HepG2 Attagene cis-factorial Oct reporter, mRNA; actives raise or lower the signal. The essentials:
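After 24 h compound exposure, transfected HepG2 cells were lysed for total RNA; reporter-specific cDNA was PCR-amplified, fluorescently labelled and sized by capillary electrophoresis. Bidirectional curve fitting used DMSO as baseline.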

Test [18] is described as follows: ATG_XTT_Cytotoxicity: Cytotoxicity Assessment in the Attagene TRANS-FACTORIAL HepG2 Assay (AID 2283584; active = hit-call score of the fitted dose curve at least 0.9, where 1 is the maximum). The essentials: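 Viability endpoint from XTT after 24 h chemical exposure of reporter-transfected human HepG2 liver cells; signal loss fitted relative to DMSO negative control.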
The target in test [19] is Nuclear receptor subfamily 1 group I member 2 (Homo sapiens) (UniProt O75469). As to the kind of experiment: ATG_PXR_TRANS: Attagene TRANS-FACTORIAL HepG2 Assay for human Pregnane X Receptor (PXR) (AID 2283008; active = hit-call score of the fitted dose curve at least 0.9, where 1 is the maximum). The essentials:
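Transient HepG2 transfectants carrying multiplexed reporter transcription units; PXR activity read through a Gal4 chimera. 24 h exposure. RT-PCR/CE fluorescence; upward curve fit referenced to DMSO.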

In test [20] the target is Cellular tumor antigen p53 (Homo sapiens) (UniProt P04637). In words: ATG_p53_CIS: Attagene CIS-FACTORIAL HepG2 Assay for human p53 Transcription Factor (AID 2282994). The note with it: HepG2 p53 cis-element reporter, Attagene mRNA; actives raise or lower the signal. In short, it runs like this: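 Transiently transfected HepG2 (multiple cis reporter transcription units); exposure 24 h; reporter RNA via RT-PCR, 6-FAM extension, 2 h HpaI digest at 37 C, CE detection; DMSO baseline.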
Sequence of Cellular tumor antigen p53 (Homo sapiens) (P04637 whole entry, looked up): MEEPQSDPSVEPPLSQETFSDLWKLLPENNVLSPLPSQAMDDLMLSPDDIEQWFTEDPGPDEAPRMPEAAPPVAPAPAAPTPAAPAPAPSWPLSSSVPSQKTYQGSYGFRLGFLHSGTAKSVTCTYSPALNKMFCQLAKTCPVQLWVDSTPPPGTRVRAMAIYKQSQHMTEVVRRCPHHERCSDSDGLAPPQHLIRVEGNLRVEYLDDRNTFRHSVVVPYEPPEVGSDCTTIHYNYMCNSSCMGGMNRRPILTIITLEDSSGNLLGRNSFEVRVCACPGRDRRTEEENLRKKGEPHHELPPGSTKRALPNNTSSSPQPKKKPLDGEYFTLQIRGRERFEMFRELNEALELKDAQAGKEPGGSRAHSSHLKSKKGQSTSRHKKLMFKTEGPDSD

SMILES strings stand for the structures. Inconclusive results are not listed. Active and inactive are the calls of the source. Rule for the calls, unless noted: active = hit-call score of the fitted dose curve at least 0.9, where 1 is the maximum; inactive = score below 0.9.

Sequence of X-box-binding protein 1 (Homo sapiens) (P17861 whole entry, looked up): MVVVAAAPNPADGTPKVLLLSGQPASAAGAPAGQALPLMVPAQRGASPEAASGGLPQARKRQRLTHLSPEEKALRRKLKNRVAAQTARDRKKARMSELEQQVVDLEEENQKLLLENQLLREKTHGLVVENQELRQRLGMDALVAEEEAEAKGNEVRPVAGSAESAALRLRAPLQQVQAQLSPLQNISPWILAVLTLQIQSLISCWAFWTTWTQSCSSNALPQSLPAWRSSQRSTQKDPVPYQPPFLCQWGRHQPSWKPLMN
Sequence of Heat shock factor protein 1 (Homo sapiens) (Q00613 whole entry, looked up): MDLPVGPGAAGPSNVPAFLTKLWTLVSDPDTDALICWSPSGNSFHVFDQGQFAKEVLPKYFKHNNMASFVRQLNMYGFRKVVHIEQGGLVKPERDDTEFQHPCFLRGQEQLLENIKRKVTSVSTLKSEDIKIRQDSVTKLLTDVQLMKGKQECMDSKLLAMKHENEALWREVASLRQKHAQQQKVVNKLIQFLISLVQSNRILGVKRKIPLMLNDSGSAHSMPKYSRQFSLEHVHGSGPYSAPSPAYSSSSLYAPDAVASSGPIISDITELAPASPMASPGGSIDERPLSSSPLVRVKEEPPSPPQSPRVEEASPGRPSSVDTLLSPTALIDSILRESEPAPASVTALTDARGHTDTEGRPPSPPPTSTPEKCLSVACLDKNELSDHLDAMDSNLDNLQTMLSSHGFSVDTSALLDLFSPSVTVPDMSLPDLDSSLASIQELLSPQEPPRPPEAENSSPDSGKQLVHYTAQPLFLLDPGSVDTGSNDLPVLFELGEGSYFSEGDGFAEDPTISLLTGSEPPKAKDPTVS
Sequence of Nuclear receptor subfamily 1 group I member 2 (Homo sapiens) (O75469 whole entry, looked up, the tested form may be a part): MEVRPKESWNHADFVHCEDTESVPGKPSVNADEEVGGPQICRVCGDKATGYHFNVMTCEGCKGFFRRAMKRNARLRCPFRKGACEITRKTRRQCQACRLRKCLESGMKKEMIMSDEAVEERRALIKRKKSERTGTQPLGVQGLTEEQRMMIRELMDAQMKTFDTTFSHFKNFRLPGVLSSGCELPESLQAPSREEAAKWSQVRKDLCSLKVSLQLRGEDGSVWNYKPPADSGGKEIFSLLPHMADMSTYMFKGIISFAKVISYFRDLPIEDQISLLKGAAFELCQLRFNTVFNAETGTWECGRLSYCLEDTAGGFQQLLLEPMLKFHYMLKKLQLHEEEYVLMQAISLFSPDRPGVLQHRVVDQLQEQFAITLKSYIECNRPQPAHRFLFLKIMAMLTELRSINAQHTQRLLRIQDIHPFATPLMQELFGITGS
Sequence of Nuclear respiratory factor 1 (Homo sapiens) (Q16656 whole entry, looked up, the tested form may be a part): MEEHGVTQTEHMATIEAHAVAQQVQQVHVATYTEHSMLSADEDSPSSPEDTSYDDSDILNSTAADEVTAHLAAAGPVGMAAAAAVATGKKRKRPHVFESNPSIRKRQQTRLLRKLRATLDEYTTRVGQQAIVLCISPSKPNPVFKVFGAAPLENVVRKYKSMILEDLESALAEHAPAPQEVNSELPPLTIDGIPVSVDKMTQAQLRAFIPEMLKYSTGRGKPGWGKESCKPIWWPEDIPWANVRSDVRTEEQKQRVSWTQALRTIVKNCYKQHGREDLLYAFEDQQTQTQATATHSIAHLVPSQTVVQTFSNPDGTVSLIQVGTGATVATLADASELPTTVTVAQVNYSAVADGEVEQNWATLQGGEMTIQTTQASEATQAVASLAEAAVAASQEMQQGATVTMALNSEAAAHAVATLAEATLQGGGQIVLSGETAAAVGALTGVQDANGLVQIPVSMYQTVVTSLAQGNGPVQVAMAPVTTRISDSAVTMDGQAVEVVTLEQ
Sequence of Myc proto-oncogene protein (Homo sapiens) (P01106 whole entry, looked up): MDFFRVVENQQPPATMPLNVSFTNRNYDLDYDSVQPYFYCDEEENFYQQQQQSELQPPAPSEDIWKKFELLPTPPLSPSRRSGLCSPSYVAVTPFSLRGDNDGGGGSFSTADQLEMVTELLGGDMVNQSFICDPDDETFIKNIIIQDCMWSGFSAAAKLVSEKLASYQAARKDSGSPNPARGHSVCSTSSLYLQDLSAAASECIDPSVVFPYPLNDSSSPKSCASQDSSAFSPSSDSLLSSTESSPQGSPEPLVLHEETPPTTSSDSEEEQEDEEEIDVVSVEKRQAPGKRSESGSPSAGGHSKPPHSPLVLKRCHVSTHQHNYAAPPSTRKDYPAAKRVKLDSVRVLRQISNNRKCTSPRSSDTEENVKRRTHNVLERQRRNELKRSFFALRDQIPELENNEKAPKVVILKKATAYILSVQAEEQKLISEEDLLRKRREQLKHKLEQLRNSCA
Sequence of Hepatocyte nuclear factor 6 (Homo sapiens) (Q9UBC0 whole entry, looked up): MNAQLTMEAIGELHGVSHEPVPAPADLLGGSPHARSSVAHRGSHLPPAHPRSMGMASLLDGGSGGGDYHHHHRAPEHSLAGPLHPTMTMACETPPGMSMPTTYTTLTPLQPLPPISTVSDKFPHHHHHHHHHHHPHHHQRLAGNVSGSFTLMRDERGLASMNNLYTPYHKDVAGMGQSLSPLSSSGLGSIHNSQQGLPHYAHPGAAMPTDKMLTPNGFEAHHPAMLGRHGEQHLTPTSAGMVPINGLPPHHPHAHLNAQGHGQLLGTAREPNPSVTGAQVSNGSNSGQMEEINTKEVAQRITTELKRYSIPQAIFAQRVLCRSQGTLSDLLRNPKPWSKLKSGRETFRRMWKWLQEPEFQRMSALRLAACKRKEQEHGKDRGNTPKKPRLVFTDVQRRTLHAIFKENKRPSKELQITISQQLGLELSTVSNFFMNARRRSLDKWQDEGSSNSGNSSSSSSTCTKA
Sequence of Transcriptional activator Myb (Homo sapiens) (P10242 whole entry, looked up): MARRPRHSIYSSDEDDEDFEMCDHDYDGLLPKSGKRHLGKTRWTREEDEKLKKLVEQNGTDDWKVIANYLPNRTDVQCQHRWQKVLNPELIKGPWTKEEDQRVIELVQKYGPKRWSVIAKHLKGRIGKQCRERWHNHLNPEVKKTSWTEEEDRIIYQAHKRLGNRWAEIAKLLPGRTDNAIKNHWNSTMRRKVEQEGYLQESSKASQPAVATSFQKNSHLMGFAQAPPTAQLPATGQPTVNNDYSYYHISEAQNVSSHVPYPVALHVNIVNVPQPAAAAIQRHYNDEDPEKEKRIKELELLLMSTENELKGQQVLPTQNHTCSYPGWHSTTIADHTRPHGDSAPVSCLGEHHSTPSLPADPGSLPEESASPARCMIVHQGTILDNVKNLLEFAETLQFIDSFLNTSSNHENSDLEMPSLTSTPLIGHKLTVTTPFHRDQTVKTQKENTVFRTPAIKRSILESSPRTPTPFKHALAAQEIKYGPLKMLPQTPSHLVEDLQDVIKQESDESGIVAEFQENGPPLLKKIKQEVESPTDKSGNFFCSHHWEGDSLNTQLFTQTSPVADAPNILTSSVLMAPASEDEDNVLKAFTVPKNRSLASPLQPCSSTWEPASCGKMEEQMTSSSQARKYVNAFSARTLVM
Sequence of Hypoxia-inducible factor 1-alpha (Homo sapiens) (Q16665 whole entry, looked up): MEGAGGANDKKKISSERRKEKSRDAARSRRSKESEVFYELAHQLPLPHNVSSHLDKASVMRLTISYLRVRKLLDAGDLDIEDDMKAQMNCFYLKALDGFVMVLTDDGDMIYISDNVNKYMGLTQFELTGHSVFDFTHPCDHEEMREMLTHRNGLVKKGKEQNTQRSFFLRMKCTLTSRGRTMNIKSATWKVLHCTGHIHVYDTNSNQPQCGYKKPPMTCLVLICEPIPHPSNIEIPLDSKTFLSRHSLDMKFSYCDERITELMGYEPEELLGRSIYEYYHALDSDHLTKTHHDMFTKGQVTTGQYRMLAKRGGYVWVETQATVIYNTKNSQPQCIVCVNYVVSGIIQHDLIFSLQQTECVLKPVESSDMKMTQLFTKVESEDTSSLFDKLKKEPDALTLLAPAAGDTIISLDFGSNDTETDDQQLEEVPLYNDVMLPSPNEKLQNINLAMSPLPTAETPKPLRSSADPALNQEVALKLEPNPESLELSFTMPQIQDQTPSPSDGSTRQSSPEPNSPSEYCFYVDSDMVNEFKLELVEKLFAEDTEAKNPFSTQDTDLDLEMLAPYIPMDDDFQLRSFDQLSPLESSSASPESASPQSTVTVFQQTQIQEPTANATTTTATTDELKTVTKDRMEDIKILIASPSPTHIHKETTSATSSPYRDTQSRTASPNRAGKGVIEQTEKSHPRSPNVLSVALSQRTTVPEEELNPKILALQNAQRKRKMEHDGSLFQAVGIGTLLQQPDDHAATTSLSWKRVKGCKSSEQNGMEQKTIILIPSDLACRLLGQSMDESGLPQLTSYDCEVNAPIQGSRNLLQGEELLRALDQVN

Turning to `O=[N+]([O-])c1ccc2nc[nH]c2c1`, the compound was called inactive in test [1], in test [2], in [3], in test [4], in test [5] and in test [6]. The call in test [7], in test [8], in [9], in [10], in test [11] and in test [12] was inactive. For the same compound, the compound was classed as inactive in test [13], in [14], in [15], in [16], in test [17] and in [18].

Usually AC50 stands for the midpoint of the concentration-response curve, whichever way the signal moves. For `c1cc[c]([Bi]([c]2ccccc2)[c]2ccccc2)cc1`, the AC50 in test [1] is 5.72 µM (active); in [11], 40.4 µM (active); in [16], 48.9 µM (active); in test [19], 2.73 µM (active). The call in test [3], in [4], in [5], in test [6], in test [7] and in [8] was inactive. In addition, the result in test [9], in [10], in test [12], in test [13], in [14] and in test [15] was inactive. The compound was called inactive in test [17] and in test [18].

`CCCCCCC(O)CCCCCCCCCCC(=O)OC` (stereo not given): the result in [1], in test [2], in [3], in [4], in [5] and in test [8] was inactive. In addition, the compound was called inactive in test [9], in test [12], in test [13], in [14], in [15] and in test [16]. In addition, the compound was classed as inactive in test [17], in [20], in test [19] and in [18]. The AC50 in test [11] is 100 µM (active).

With `CC(C)=CCOC(=O)c1ccccc1`, the call in [1], in test [2], in test [4], in test [5], in test [6] and in test [7] was inactive. Besides, the compound was called inactive in test [8], in test [9], in test [10], in test [11], in test [12] and in [13]. For the same compound, the compound was classed as inactive in test [14], in [15], in [16], in test [17], in [20] and in test [19]. Further, in test [18], the compound was called inactive.

With `CC(=O)Nc1c(I)c(NC(C)=O)c(I)c(C(=O)O)c1I`, the compound was classed as inactive in test [1], in test [3], in [5], in test [6], in test [7] and in test [8]. Further, the result in [9], in [10], in [11], in test [12], in test [13] and in test [14] was inactive. Further, the call in [15], in test [16], in [17] and in [18] was inactive.

Turning to `[O-][n+]1ccc(Cl)cc1`, the call in test [1], in test [2], in test [4], in test [5], in [6] and in [7] was inactive. Besides, the compound was classed as inactive in [8], in test [9], in test [11], in test [12], in [13] and in test [14]. Besides, the outcome in test [15], in [16], in [17], in test [20], in test [19] and in test [18] was inactive.

Take `CCCCCCCC#N`: the result in test [1], in [3], in test [4], in test [5], in test [6] and in test [8] was inactive. The compound was classed as inactive in test [9], in [10], in test [11], in test [12], in test [13] and in [14]. Moreover, the outcome in test [15], in test [16], in [17], in test [19] and in test [18] was inactive.

Turning to `CC=CC(=O)O`, the result in test [1], in test [5], in [6], in test [7], in test [8] and in [9] was inactive. The result in test [10], in test [11], in [12], in test [13], in test [14] and in test [15] was inactive. The result in [16], in test [17], in test [19] and in test [18] was inactive. In test [4], the concentration at half-maximal activity (AC50) is 56 µM (active).
